Compound activity (PubChem)
A selection: hits, their analogues and other compounds. The true share with any hit is near 3.5%.
GPR151 activ: activators of human GPR151; activation, % at 11.2 µM; AID 1508602; hit rate 1% among 650,000; Q8TDV0; PathHunter beta-arrestin GPR151 cells, luminescence; in the data active = activation above about 4.9%
TEAD-YAP block: TEAD-YAP interaction inhibition; AID 1259422; HEK-TIYL cells, TEAD-Gal4/YAP UAS-luciferase luminescence; inhibition, % at 9.12 µM; hit rate 1.4% among 640,000; in the data active = inhibition above about 32%
MITF inh: blocks human microphthalmia-associated transcription factor; AlphaScreen MITF homodimerization, bead proximity signal; hit rate 0.91% among 650,000; O75030; inhibition, % at 2.6 µM; in the data active = inhibition above about 50%
FBW7 activator: human FBW7 E3 ligase activation, primary screen | Q969H0 | AlphaScreen FBW7–phospho-cyclin E peptide binding, activator screen | normalized activity (activation), % at 26.1 µM | hit rate 0.13% among 650,000 | AID 1259310; in the data active = normalized activity above about 1.9%;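 also: purified mutant Fbw7 with reduced substrate affinity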
Hits are given with their value; n = inactive; x = no result given.

SMILES	GPR151 activ	TEAD-YAP block	MITF inh	FBW7 activator
COc1cc2nc3c4ccccc4n(C)c3nc2cc1OC	n	n	n	n
Cc1ccc(C(=O)Nc2cccc(O)c2)cc1	n	82	n	n
O=C(Nc1ccc(Nc2nccc(-c3ccc4nc(C5CC5)[nH]c(=O)c4c3)n2)cc1)N1CCCC1	n	n	n	n
Fc1ccc(CNc2ccc3ncc(-c4ccco4)n3n2)cc1	n	n	n	n
O=C1COc2cc(S(=O)(=O)CCC(=O)NC3CCCCCCC3)c(Cl)cc2N1	n	n	n	n
Cc1noc(/C=C/c2cccs2)c1S(=O)(=O)N1CCCC(C(=O)N2CCCC2)C1 (stereo unspecified)	n	n	n	n
COc1ccc(N2C(=O)CC(Sc3ccccc3C(=O)O)C2=O)cc1 (stereo unspecified)	n	n	n	n
O=C(O)C1Nc2c(C(=O)N3CCOCC3)cccc2C2C=CCC12 (stereo unspecified)	n	n	58	n
CC(C)n1cnc2c(Nc3ccc4c(c3)OCO4)nc(Nc3ccccc3)nc21	n	n	n	n
O=C1c2ccccc2C(=O)c2c1ccc(C(=O)OCC(=O)N1CCOCC1)c2[N+](=O)[O-]	n	n	58.3	n
CC(=O)c1ccc(N=Nc2ccc(O)c(C=O)c2)cc1	n	90	n	n
CCOC(=O)N1CCC(N2Cc3ccccc3OC(c3ccccc3)C2)CC1 (stereo unspecified)	n	n	n	n
N#Cc1ccc(Oc2ccc(N3C(=O)C4C5C=CC(C5)C4C3=O)cc2)cc1C#N (stereo unspecified)	n	40	n	n
COc1ccc(C2=NN(CN3C(=O)C(=O)c4cc(Br)ccc43)C(c3ccc(OC)cc3)C2)cc1 (stereo unspecified)	n	n	n	n
CCOC(=O)N1CCN(c2c(NCc3ccccc3)c(=O)c2=O)CC1	n	56	n	n
COCCn1c(C)cc(/C=C2/C(=O)NC(=O)N(Cc3ccco3)C2=O)c1C	n	n	n	n
COc1ccc(CC(=O)NCc2ccsc2)cc1	n	35	n	n
O=C1C(=Cc2ccccc2I)C(=O)c2ccccc21	n	n	n	n
Nc1ncnc(N/N=C/c2ccccc2)c1[N+](=O)[O-]	n	n	n	n
COc1cccc(/C=N/NC(=O)c2cc(C34CC5CC(CC(C5)C3)C4)[nH]n2)c1O	n	40.5	n	n
CCOc1ccc(S(=O)(=O)Nc2cc3c4c(oc3c3ccccc23)CCCC4)cc1	n	48.8	n	n
Nc1ccc(-c2nc3cc(N)ccc3o2)cc1	n	49.3	n	n
O=C1N=C(c2ccccc2)S/C1=C/C=C\c1ccccc1	n	n	n	n
Cc1ccc(Cn2c(C(=O)O)c(CNC3CCCCCC3)c3ccccc32)cc1	n	n	n	n
N#Cc1c(NC(=O)c2cc3ccccc3oc2=O)sc2c1CCCCCC2	n	n	n	n
SMILES	GPR151 activ	TEAD-YAP block	MITF inh	FBW7 activator
O=C1CC(N2CCCCC2)C(=O)N1c1cc(Cl)cc(Cl)c1 (stereo unspecified)	n	46	n	n
COc1cc(C(Nc2cccc(C)n2)c2ccc3ccc(C)nc3c2O)cc(OC)c1O (stereo unspecified)	n	33	n	n
CCOC(=O)c1c(NC(=O)CSc2nnc(CNC(=O)COc3ccccc3)n2-c2cc(C)ccc2C)sc2c1CCC2	n	n	n	n
COc1ccccc1NC(=O)CN1CCC(c2nc3ccc(C)cc3[nH]2)CC1	n	n	n	n
COc1ccccc1N1C(=O)CC(S/C(N)=N/N=C(\C)c2ccc(O)cc2)C1=O (stereo unspecified)	n	n	81.6	n
O=C(CNC(=O)c1ccccc1)NCC(=O)OCc1cccc(F)c1	n	n	n	n
O=c1[nH]c(=S)n(Cc2ccco2)c(O)c1/C=C1\C=Nc2ccc(Br)cc21	n	n	83.8	n
CC1CCN(c2cc(NCCC(=O)O)c3c4c(onc24)-c2ccccc2C3=O)CC1	n	n	54.8	n
O=C(CCCSc1ccc(Cl)cc1)Nc1nc(-c2ccccn2)cs1	n	39	n	n
Cc1ccc(-n2nc3c(c2NC(=O)c2cc(Cl)ccc2Cl)CS(=O)(=O)C3)cc1	n	n	n	n
Cc1oc(-c2ccccc2Cl)nc1CSCC(=O)N1CCCC1	n	58.2	n	n
Cc1ccc(C2=CC(c3ccc(Cl)cc3)n3nc(CCCO)nc3N2)cc1 (stereo unspecified)	n	n	n	n
Cc1ccc(C2c3c(-c4ccc(F)cc4)n[nH]c3C(=O)N2c2ccccc2)cc1 (stereo unspecified)	n	n	n	n
CC(C)c1ccc(-c2csc(NC(=O)c3ccnn3C)n2)cc1	n	57	n	n
COc1cc(C2C(C#N)=C(N)N(c3ccc(Br)cc3)C3=C2C(=O)CCC3)cc(OC)c1OC (stereo unspecified)	n	n	n	n
COc1cc(C2C(C#N)=C(N)N(c3ccc(Br)cc3)C3=C2C(=O)CC(C)(C)C3)cc(OC)c1OC (stereo unspecified)	n	41	n	n
CN(C1=C(Cl)C(=O)N(c2ccc(I)cc2)C1=O)c1ccccc1	n	56.0	n	n
COc1ccc(CCC(=O)N2CCC3(CC2)OCc2ccccc2O3)cc1OC	n	40	n	n
c1ccc(NNc2nc3ccccc3s2)cc1	n	35.8	n	n
COC(=O)C1=C(C)N(Cc2ccccc2)[C@]23O[C@](C(=O)OC)(C(=O)N2[C@@H]1c1ccccc1)[C@H]1C(=O)N(c2ccccc2)C(=O)[C@H]13	n	x	n	n
CC(C)(C)NC(=O)CSc1nc(-c2ccccc2)cs1	n	62	n	n
O=C(N/N=C/c1ccccc1Br)c1cccc2cc[nH]c12	n	n	n	n
CNC(=O)C1Cc2ccccc2N1C(=O)NCc1cccs1 (stereo unspecified)	n	n	n	n
COc1ccc(N2C(=O)CC(Sc3nc(C)c4ccccc4n3)C2=O)cc1 (stereo unspecified)	n	53.0	n	n
OCC1CCCCN1Cc1cccc(Cl)c1Cl (stereo unspecified)	n	n	n	n
SMILES	GPR151 activ	TEAD-YAP block	MITF inh	FBW7 activator
Cc1ncn(-c2ccc(Nc3ncc4cccc(-c5ncco5)c4n3)cc2)n1	n	70.2	n	n
CCC(=O)/C=C/n1c(=S)oc2ccccc21	n	54.7	n	n
COc1cc(-c2cn[nH]c2)cc2c(=O)[nH]c(C(N)c3ccc(Cl)cc3)nc12 (stereo unspecified)	n	n	n	n
CCOC(=O)c1ccc2c(c1)C1C=CCC1C(C(=O)O)N2 (stereo unspecified)	n	n	76.3	n
Cn1c(COc2ccc(Cl)cc2)nnc1SCCN1CCCC1	n	n	n	n
CCCNc1ccc2ncc(-c3ccc(OC)c(OC)c3)n2n1	n	34	n	n
CC(C)CC(c1nnnn1C1CCCC1)N1CCN(C(=O)c2ccco2)CC1 (stereo unspecified)	n	55	n	n
O=C(Nc1ccc([N+](=O)[O-])cc1)/C(=C\c1ccccc1F)NC(=O)c1ccccc1	n	n	n	n
COC(=O)c1ccc(C(=O)OC)c(NC(=O)CSc2nnc(-c3ccco3)o2)c1	n	n	n	n
CN(Cc1c(F)cccc1Cl)C(=O)CCl	n	42	n	n
O=C(c1ccc([N+](=O)[O-])c(Cl)c1)N1CCN(Cc2ccc3c(c2)OCO3)CC1	n	51	n	n
COC(=O)c1c(NC(C)=O)sc(C)c1-c1ccccc1	n	n	n	n
COc1ccc(/C=C2\SC(=Nc3ccccc3)NC2=O)c2ccccc12	n	63.2	n	n
